# “And” between values parts separate entries of the source, which are not always exact repeats. Equal entries are not always repeated. Values without a mark were called inactive. The source made the active and inactive calls. Cut-off read from the data, not from the text of the source: active = remaining activity below about 50%; inactive = the rest.
# Biological target: Phospholipase D2 (Homo sapiens) (UniProt O14939)
# Test: PLD2 inhibitors in cells, cell-based, HEK293, single concentration (AID 602143);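 note: tested at 200 nM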
# Conditions: HEK293 cellular PLD2 activity, percent of control; stronger effect = lower value
# Chain of Phospholipase D2 (Homo sapiens) (O14939 whole entry, looked up): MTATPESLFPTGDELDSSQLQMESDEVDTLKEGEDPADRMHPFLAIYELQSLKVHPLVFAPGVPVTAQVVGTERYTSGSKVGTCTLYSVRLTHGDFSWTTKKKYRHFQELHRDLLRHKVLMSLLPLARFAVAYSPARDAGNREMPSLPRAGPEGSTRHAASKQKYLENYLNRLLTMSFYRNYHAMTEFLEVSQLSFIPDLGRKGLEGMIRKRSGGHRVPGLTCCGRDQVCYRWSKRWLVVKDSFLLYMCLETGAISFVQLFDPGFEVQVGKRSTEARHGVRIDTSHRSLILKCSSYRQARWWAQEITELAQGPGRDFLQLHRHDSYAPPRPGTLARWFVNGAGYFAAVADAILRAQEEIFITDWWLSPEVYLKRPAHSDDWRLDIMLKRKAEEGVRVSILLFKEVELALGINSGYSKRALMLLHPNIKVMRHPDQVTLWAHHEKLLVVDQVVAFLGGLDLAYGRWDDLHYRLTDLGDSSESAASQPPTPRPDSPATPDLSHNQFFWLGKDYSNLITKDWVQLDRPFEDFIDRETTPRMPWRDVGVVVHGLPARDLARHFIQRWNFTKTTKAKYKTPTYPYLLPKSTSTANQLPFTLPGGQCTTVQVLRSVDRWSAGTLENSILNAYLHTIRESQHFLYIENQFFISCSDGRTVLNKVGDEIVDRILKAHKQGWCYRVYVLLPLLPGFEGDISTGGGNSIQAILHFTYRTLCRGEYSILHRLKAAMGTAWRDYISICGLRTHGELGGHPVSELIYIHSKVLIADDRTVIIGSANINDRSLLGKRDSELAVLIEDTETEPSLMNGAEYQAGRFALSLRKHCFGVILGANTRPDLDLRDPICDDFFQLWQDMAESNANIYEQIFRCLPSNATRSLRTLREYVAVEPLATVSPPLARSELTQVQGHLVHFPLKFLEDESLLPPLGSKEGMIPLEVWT
# Chain of Phospholipase D2 (Homo sapiens) (O14939 whole entry, looked up): as above
row,SMILES,remaining activity
1,O=C(NCCN1CCC2(CC1)C(=O)NCN2c1ccc(Cl)cc1)c1ccc(Cl)cc1,49% (active)
2,Nc1ccc(C(=O)NCCN2CCC3(CC2)C(=O)NCN3c2ccccc2)cc1OC(F)(F)F,97.3%
3,O=C(NCCN1CCC2(CC1)C(=O)NCN2c1cccc(F)c1)c1cnc2ccccc2c1,5.53% (active)
4,O=C(CN1CCC2(CC1)C(=O)NCN2c1ccccc1)c1ccccc1,106%
5,O=C(NCCN1CCC2(CC1)C(=O)NCN2c1ccc(Br)cc1)c1ccc(F)cc1,73.2%
6,C[C@@H](CN1CCC2(CC1)C(=O)N(Cc1ccccc1)c1ccccc12)NC(=O)c1ccc2ccccc2c1,71.6%
7,O=C(NCCN1CCC2(CC1)C(=O)NCN2c1cccc(Cl)c1)c1ccc2ccccc2c1,72%
8,O=C(NCCN1CCC2(CC1)C(=O)NCN2c1ccccc1)c1cc(=O)c2cc(Br)ccc2o1,122%
9,O=C(NCCN1CCC2(CC1)C(=O)NCN2c1ccccc1)c1cc(-c2ccccc2)no1,88.3%
10,O=C(NCCN1CCC2(CC1)C(=O)NCN2c1ccc(F)c(F)c1)c1cc2cc(F)ccc2[nH]1,10.4% (active)
11,O=C(c1ccc(F)c(F)c1)N1CCC[C@@H]1CN1CCC2(CC1)C(=O)NCN2c1ccccc1,124%
12,O=C(NCCN1CCC2(CC1)C(=O)NCN2c1ccc(Cl)cc1)c1cc2cc(F)ccc2[nH]1,57%
13,O=C(NCCN1CCC2(CC1)C(=O)NCN2c1ccccc1)C1C[C@H]1c1ccccc1 (stereo not given in full),98.4%
14,O=C(NCCN1CCC2(CC1)C(=O)NCN2c1ccc(Cl)cc1)c1ccc(F)cc1,58.4%
15,CC(C)[C@@H](CN1CCC2(CC1)C(=O)NCN2c1ccccc1)NC(=O)c1ccc(Cl)cc1,59.4%
16,O=C(c1cnc2ccccc2c1)N1CC(N2CCC(n3c(=O)[nH]c4cc(Br)ccc43)CC2)C1,99.7%
17,O=C(NCCN1CCC2(CC1)C(=O)NCN2c1ccccc1)c1ncccc1F,82.2%
18,O=C(NCCN1CCC2(CC1)C(=O)NCN2c1ccc(F)cc1)c1ccc2ccccc2c1,34.3% (active)

row,SMILES,remaining activity
1,C[C@H](CN1CCC2(CC1)C(=O)NCN2c1ccccc1)NC(=O)c1cc2cc(F)ccc2[nH]1,0% (active)
2,O=C(NCCN1CCC2(CC1)C(=O)NCN2c1ccc(F)c(F)c1)c1ccc(F)cc1,49.6% (active)
3,O=C(NCCN1CCC2(CC1)C(=O)NCN2c1ccccc1)c1cc(Br)c(Br)o1,77.1%
4,O=C(c1c(F)cccc1F)N(CCN1CCC2(CC1)C(=O)NCN2c1cccc(F)c1)C(=O)c1c(F)cccc1F,88.1%
5,O=C(CCN1CCC2(CC1)C(=O)NCN2c1ccccc1)Nc1cnc2ccccc2c1,104%
6,Cc1cccc(C(=O)NCCN2CCC3(CC2)C(=O)NCN3c2ccccc2)n1,89%
7,O=C(c1ccc(F)c(F)c1)N1CCCC1CN1CCC(n2c(=O)[nH]c3ccccc32)CC1 (stereo not given),124% and 114%
8,C[C@@H](CN1CCC2(CC1)C(=O)NCN2c1ccc(F)c(F)c1)NC(=O)c1cc2ccccc2[nH]1,0% (active)
9,O=C(COCc1ccccc1)NCCN1CCC2(CC1)C(=O)NCN2c1cccc(F)c1,86.7%
10,O=C(NCCN1CCC2(CC1)C(=O)NCN2c1ccccc1)c1cccc(F)n1,63.2%
11,O=C(CCCl)NCCN1CCC2(CC1)C(=O)NCN2c1cccc(F)c1,87.1%
12,O=C(NCCN1CCC2(CC1)C(=O)NCN2c1ccc(Cl)cc1)c1cnc2ccccc2c1,29.7% (active)
13,O=C(NCCN1CCC2(CC1)C(=O)NCN2c1ccccc1)c1ncc[nH]1,113%
14,Cc1ccccc1C(=O)NCCN1CCC2(CC1)C(=O)NCN2c1cccc(F)c1,115%
15,CC(C)[C@@H](CN1CCC2(CC1)C(=O)NCN2c1ccccc1)NC(=O)c1ccc2ccccc2c1,80.9%
16,O=C(NCCCN1CCC2(CC1)C(=O)NCN2c1ccccc1)c1cnc2ccccc2c1,96.4%
17,O=C1NCN(c2ccccc2)C12CCN(CCN1CCCC1)CC2,84.9%
